Assay results: PubChem BioAssay (EPA / NIEHS)
Several values for one entry are separate records, joined by “and”; a condition that tells them apart may be missing. Equal values may be shown once. Some structures have more than one record in an assay (separate samples or runs), and their calls can disagree. Activity calls are given as the source filed them. The calls were made as follows: active = hit-call score of the fitted dose curve at least 0.9, where 1 is the maximum; inactive = score below 0.9.

Read-out: Monokine induced gamma interferon (MIG), CXCL9 (gene 4283)
Assay: BSK_KF3CT_MIG: BioMAP Diversity Plus: KF3CT Assay for Monokine induced gamma interferon (MIG) Biomarker Activity (AID 2284248)
Conditions: primary human keratinocytes with fibroblasts
Method in brief: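 Human keratinocyte–foreskin fibroblast co-culture; MIG measured by ELISA 24 h after chemical dosing, fitted upward versus DMSO. Cytotoxicity was assessed in parallel cultures by SRB total-protein staining read at 560 nm.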

Compound	AC50	outcome
CCOC(=O)c1ccccc1C(=C1C=C(Br)C(=O)C(Br)=C1)c1cc(Br)c(O)c(Br)c1	4.3 µM (active) and 3.96 µM (active)	–
CCCCC(CC)COCC1CO1 (stereo not drawn)	–	inactive
CCO[Si](C)(OCC)OCC	–	inactive
O=C(c1ccc(O)cc1)c1ccc(O)cc1O	–	inactive
CO[Si](OC)(OC)c1ccccc1	–	inactive
C=C[Si](OC(C)=O)(OC(C)=O)OC(C)=O	–	inactive
CN1C(=O)N(C)C(O)C1O (stereo not drawn)	–	inactive
O=C1CCCN1CCO	–	inactive
Nc1ccc(N)c(Cl)c1	12.3 µM (active)	inactive

Read-out: Collagen I, COL1A1 (gene 1277)
Assay: BSK_hDFCGF_CollagenI: BioMAP Diversity Plus: hDFCGF Assay for Collagen I Biomarker Activity (AID 2284250)
Conditions: primary human foreskin fibroblasts
Method in brief: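 Cells were primary human foreskin fibroblasts treated for 24 h. Collagen I levels were then determined by ELISA and compared against DMSO controls.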

Compound	AC50	outcome
CCOC(=O)c1ccccc1C(=C1C=C(Br)C(=O)C(Br)=C1)c1cc(Br)c(O)c(Br)c1	3.27 µM (active)	–
CCCCC(CC)COCC1CO1 (stereo not drawn)	–	inactive
CCO[Si](C)(OCC)OCC	–	inactive
O=C(c1ccc(O)cc1)c1ccc(O)cc1O	–	inactive
CO[Si](OC)(OC)c1ccccc1	–	inactive
C=C[Si](OC(C)=O)(OC(C)=O)OC(C)=O	–	inactive
CN1C(=O)N(C)C(O)C1O (stereo not drawn)	–	inactive
O=C1CCCN1CCO	–	inactive
Nc1ccc(N)c(Cl)c1	26.7 µM (active)	inactive

Read-out: Interferon-inducible T-cell alpha chemoattractant (ITAC), CXCL11 (gene 6373)
Assay: BSK_hDFCGF_ITAC: BioMAP Diversity Plus: hDFCGF Assay for Interferon-inducible T-cell alpha chemoattractant (ITAC) Biomarker Activity (AID 2284251)
Conditions: primary human foreskin fibroblasts
Protocol: BSK_hDFCGF is a cell-based, multiplexed-readout assay that uses foreskin fibroblast, a human skin primary cell, with measurements taken at 24 hours after chemical dosing in a 96-well plate.BSK_hDFCGF_ITAC is an assay component measured in the BSK_hDFCGF assay. It measures I-TAC antibody related to regulation of gene expression using ELISA technology.Data from the assay component BSK_hDFCGF_ITAC was analyzed at the endpoint, BSK_hDFCGF_ITAC, in the positive analysis fitting direction relative to DMSO as the negative control and baseline of activity. Using a type of binding reporter, gain or loss-of-signal activity can be used to understand protein changes. To generalize the intended target to other relatable targets, this assay endpoint is annotated to the 'cytokine' intended target family, where the subfamily is 'chemotactic factor'.
The levels of cell surface (or secreted, indicated by the prefix "s") biomarker endpoints were measured by ELISA. Overt cytotoxicity to cells in confluent adherent cultures (all systems other than the BT system) was assessed by measuring total protein levels using sulforhodamine B (SRB) staining in parallel cultures at the time of biomarker measurements, indicated as SRB endpoints. For proliferation assays for adherent cell types, individual cell types are cultured at sub-confluence and relative cell numbers quantified by SRB staining at time points optimized for each system (48 h: 3C and CASM3C systems; 72 h: BT and HDF3CGF systems; 96 h: SAg system). SRB was performed by staining cells with 0.1% SRB after fixation with 10% TCA and reading wells at 560 nm.Viability and proliferation of PBMC (T cells) was quantified by Alamar Blue reduction for the SAg and BT systems. For PBMC viability (referred to as PBMC Cytotoxicity within the assay endpoint names), cells were plated (75,000/well in a 96-well plate) and then chemical samples added for 1 h before addition of activators, SEB and TSST-1 (20 ng/mL final concentration each). Cells were incubated for 90 h. Then, Alamar Blue (20 uL/well) (Invitrogen, Cat DAL1100) was added for 6 h, and the plates were read with a fluorescence microplate reader at 546/580 nm (excitation/emission). For PBMC proliferation, cells were plated and activated as above but incubated for only 16 h prior to addition of Alamar Blue. Plates were read after 6 h.

Compound	AC50	outcome
CCOC(=O)c1ccccc1C(=C1C=C(Br)C(=O)C(Br)=C1)c1cc(Br)c(O)c(Br)c1	4.39 µM (active) and 4.49 µM (active)	–
CCCCC(CC)COCC1CO1 (stereo not drawn)	–	inactive
CCO[Si](C)(OCC)OCC	–	inactive
O=C(c1ccc(O)cc1)c1ccc(O)cc1O	–	inactive
CO[Si](OC)(OC)c1ccccc1	–	inactive
C=C[Si](OC(C)=O)(OC(C)=O)OC(C)=O	–	inactive
CN1C(=O)N(C)C(O)C1O (stereo not drawn)	–	inactive
O=C1CCCN1CCO	–	inactive
Nc1ccc(N)c(Cl)c1	23.4 µM (active) and 22.6 µM (active)	–

Read-out: Plasminogen activator inhibitor-1 (PAI1), SERPINE1 (gene 5054)
Assay: BSK_KF3CT_PAI1: BioMAP Diversity Plus: KF3CT Assay for Plasminogen activator inhibitor-1 (PAI1) Biomarker Activity (AID 2284252)
Conditions: primary human keratinocytes with fibroblasts
Method in brief: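 Signal is PAI-1 detected by ELISA in a human skin-derived keratinocyte/fibroblast co-culture, 24 h after dosing; DMSO served as negative control and baseline.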

Compound	AC50	outcome
CCOC(=O)c1ccccc1C(=C1C=C(Br)C(=O)C(Br)=C1)c1cc(Br)c(O)c(Br)c1	3.18 µM (active) and 3.06 µM (active)	–
CCCCC(CC)COCC1CO1 (stereo not drawn)	–	inactive
CCO[Si](C)(OCC)OCC	–	inactive
O=C(c1ccc(O)cc1)c1ccc(O)cc1O	–	inactive
CO[Si](OC)(OC)c1ccccc1	–	inactive
C=C[Si](OC(C)=O)(OC(C)=O)OC(C)=O	–	inactive
CN1C(=O)N(C)C(O)C1O (stereo not drawn)	–	inactive
O=C1CCCN1CCO	–	inactive
Nc1ccc(N)c(Cl)c1	13.1 µM (active) and 26.5 µM (active)	–
